# Screening results: PubChem BioAssay, Bradner/Qi Labs at DFCI
# CBX7 inh: blocks human CBX7 binding to H3K27me3 peptide | O95931 | AlphaScreen His6-CBX7 / biotin-H3K27me3 peptide binding; hits give low values | normalised signal (fraction of DMSO) (concentration not given with the values) | actives 1.1% (n = 66,000); in the data active means normalised signal below about 0.5
# Target sequence (O95931 whole entry, looked up): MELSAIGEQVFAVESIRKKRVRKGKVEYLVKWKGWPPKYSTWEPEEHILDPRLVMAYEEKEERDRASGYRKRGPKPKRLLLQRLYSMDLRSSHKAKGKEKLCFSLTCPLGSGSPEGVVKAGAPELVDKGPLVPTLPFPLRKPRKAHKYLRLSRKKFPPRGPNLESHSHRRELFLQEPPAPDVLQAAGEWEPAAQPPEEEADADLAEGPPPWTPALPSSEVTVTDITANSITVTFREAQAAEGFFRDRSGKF
# The depositor's hits bear a star. This excerpt belongs to a sample that is enriched for hits.
SMILES,CBX7 inh
N#Cc1nc(COc2ccc(F)cc2)oc1NCCc1ccccc1,0.56
COc1ccc(-c2nnc(NC(=O)c3ccc(S(=O)(=O)N4CCOCC4)cc3)o2)c(OC)c1,0.58
COc1ccc(NC(=O)[C@H](CCSC)N2Cc3ccccc3C2=O)cc1OC,0.77
CCc1cc2c(oc(=O)c3ccccc32)c(CN2CCN(C)CC2)c1O,0.34*
Cc1cc(NC(=O)CSc2nnc(CNC(=O)c3c(F)cccc3Cl)o2)no1,0.029*
FC(F)(F)c1cccc(Nc2nnc(Cc3cccnc3)c3ccccc23)c1,0.99
CCC1CCCCN1S(=O)(=O)c1ccc(C(=O)Nc2nnc(C3CC3)o2)cc1 (stereo unspecified),0.75
COc1nnc(-c2ccc(C)c(S(=O)(=O)NC(C)c3ccccc3)c2)c2ccccc12 (stereo unspecified),0.91
CCOc1ccccc1NC(=O)C1CCN(S(=O)(=O)c2cnc[nH]2)CC1,0.89
COc1cc(C)c(S(=O)(=O)NCCc2c(C)[nH]c3ccc(C)cc23)cc1C,0.38*
COc1cccc(C(=O)Nc2nnc(CCS(=O)(=O)c3ccc(Cl)cc3)s2)c1,1
Cc1ccc2cc(CCNC(=O)c3cccc(Br)c3)c(=O)[nH]c2c1C,1
O=C(O)c1cccc(Nc2nc(-c3ccccc3)cs2)c1,1
COc1ccc(C)cc1S(=O)(=O)NCCc1c(C)[nH]c2ccc(F)cc12,1
COc1ccc(C(=O)Nc2nnc(-c3ccccc3)o2)cc1OC,0.61
CCCCN(CCCC)S(=O)(=O)c1ccc(C(=O)Nc2nnc(-c3ccc(Cl)s3)o2)cc1,1
Cc1ccc(C2NC(C(=O)O)Cc3c2[nH]c2ccccc32)cc1 (stereo unspecified),1
CCC(C)NC(=O)C1CCN(c2cc(C)nc3c(-c4ccc(Cl)cc4)c(C)nn23)CC1 (stereo unspecified),1.1
CCOc1ccc(N2C(=O)CC(NCCc3ccccn3)C2=O)cc1 (stereo unspecified),0.86
CCCc1ccc(OCC(=O)Nc2sc3c(c2C(=O)OCC)CCC(C)C3)cc1 (stereo unspecified),1.2
c1ccc(-c2nc3ccccn3c2Nc2ccc3c(c2)OCCO3)nc1,0.073*
Nc1nonc1-n1nnc(C(=O)O)c1CSc1nc2ccccc2o1,0.018*
C=CCc1c(C)nc2nc(SCC(=O)Nc3cccc(OC)c3)nn2c1C,0.86
N#Cc1nc(COc2ccccc2Cl)oc1NCCCn1ccnc1,0*
COc1ccccc1-c1nnc(NC(=O)c2ccc(S(=O)(=O)N3CC(C)OC(C)C3)cc2)o1 (stereo unspecified),0.68
SMILES,CBX7 inh
Cc1ccc(CNC(=O)CN2C(=O)COc3ccc(Cl)cc32)cc1,1.4
Cc1ccc(-c2noc(CCC(=O)NC(C)CCc3ccccc3)n2)cc1 (stereo unspecified),1.1
COc1cccc(CNc2sc3c(c2C(=O)Nc2ccccc2OC)CCC3)c1,1
COc1ccc(-c2nnc(NC(=O)c3ccc(S(=O)(=O)N(C)Cc4ccccc4)cc3)o2)cc1,0.0078*
Cc1ccc(C)c(Nc2nc3ccccc3nc2-n2nc(C)cc2C)c1,2.2
COc1cc(OC)cc(-c2nnc(NC(=O)c3ccc(S(=O)(=O)N4CCCCCC4)cc3)o2)c1,0.8
CN(Cc1ccccc1)c1oc(COc2ccc(Cl)cc2)nc1C#N,0.48*
O=C1Nc2ccccc2Oc2cc([N+](=O)[O-])cc(Oc3cccc(Cl)c3Cl)c21,0.48*
O=C(CCn1c(=O)[nH]c2ccsc2c1=O)N1CCN(c2ncccn2)CC1,1
Cc1ccc2nsnc2c1NC(=O)c1cc(Br)ccc1Cl,1
CCCCn1c(=N)n(CC(O)COc2cccc(C)c2)c2ccccc21 (stereo unspecified),0.65
Cc1ccc2cc(CCNC(=O)CC3CCCCC3)c(=O)[nH]c2c1C,1.1
CCN1CCN(C(=O)Cn2nc(-c3ccc(C)cc3)ccc2=O)CC1,1
COc1ccc(C2CC(=O)C3=C(C2)Nc2ccccc2NC3c2ccncc2)cc1OC (stereo unspecified),1
COc1ccc(S(=O)(=O)NCCc2c(C)[nH]c3ccc(C)cc23)cc1,0.45*
O=C1CC(c2ccc(F)cc2)Sc2ccccc2N1 (stereo unspecified),0.89
CCc1cccc(CC)c1NC(=O)C1(S(=O)(=O)c2ccc(Cl)cc2)CC1,1.3
Cc1ccc(S(=O)(=O)N2CCN(c3ccc4nnc(-c5ccccc5)n4n3)CC2)cc1,0.7
CCc1ccc2oc(-c3cccc(NC(=O)c4ccc(C)cc4)c3)nc2c1,1.1
COC(=O)c1c[nH]n2c(NC3CCCCC3)c(-c3ccc(F)cc3)nc12,0.55
C=CCn1c(SCC(=O)Nc2cccc(C(F)(F)F)c2)nnc1-c1cccc(Br)c1,0.95
O=C(Nc1ccc(F)cc1)C1CC(=O)N(c2ccc(Cl)cc2)C1 (stereo unspecified),0.99
Clc1ccccc1-c1nc(NCc2ccccc2)nc2ccc(Br)cc12,1.5
CCN(Cc1ccccc1)S(=O)(=O)c1ccc(C(=O)Nc2nnc(-c3ccc(OC)cc3)o2)cc1,1.2
COc1cc(OC)cc(-c2nnc(NC(=O)c3ccc(S(=O)(=O)N4CCCC4)cc3)o2)c1,0.86
SMILES,CBX7 inh
Cc1noc(/C=C/c2cccs2)c1S(=O)(=O)N1CCC(C(=O)NCCCc2ccccc2)CC1,1
c1ccc(-c2csc(Nc3ncccn3)n2)nc1,0.0089*
Cc1ccc(Nc2c(-c3c[nH]c4ccccc34)nc3cccc(C)n23)cc1,0.87
O=C1C2=C(Nc3ccccc3SC2c2ccc3c(c2)OCO3)c2ccccc21 (stereo unspecified),0.35*
CCOc1ccc(Nc2nc(-c3sc(NC(=O)c4ccccc4)nc3C)cs2)cc1,0.42*
CCCc1oc2cc(O)c(CC)cc2c(=O)c1-c1ccc2c(c1)OCCO2,1.3
COc1ccc(Cl)cc1NC1c2ccccc2C(=O)N1Cc1ccccc1 (stereo unspecified),0.53
COc1ccc(NC(=O)Cn2ccc3ccccc3c2=O)c(OC)c1,1.2
N#Cc1nc(COc2ccc(Cl)cc2)oc1NCCCn1ccnc1,0.9
